In PubChem BioAssay AID1568 (National Center for Advancing Translational Sciences (NCATS), 2009):
Results filed as inconclusive are left out. Entries that show only a call come without a potency. Calls of active or inactive are those of the source. Calls follow the shape of the dose curve; as a rule, active = well fitted curve in the direction sought with a large enough effect; inconclusive = small, poorly fitted or top-dose-only effect, or effect the other way, or another doubt; inactive = no such curve, though single readings can be large or run the other way.

Experiment: Cell Viability Secondary Assay to Characterize qHTS Inhibitors of the Interaction of Thyroid Hormone Receptor and Steroid Receptor Coregulator 2
Details: cell viability counter-screen, qHTS titration; series mostly up to 29.9 µM
Outline: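 WRO human follicular thyroid carcinoma cells stably expressing TRbeta and a TRE-luciferase reporter, treated with compounds plus 100nM T3 (final) for 16 h at 37 C. Viability read as ATP content by CellTiter-Glo luminescence.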
In the case of `COc1cc(C(c2c(C)[nH][nH]c2=O)c2c(C)[nH][nH]c2=O)ccc1OC(=O)c1ccccc1OC`, the Potency is reported as “inactive”. In the case of `CCCCOc1ccc(C(=O)CCN2CCOCC2)cc1`, the Potency is reported as “inactive”. In the case of `COc1ccc(-c2nc(CS(=O)CC(=O)NCc3ccccn3)c(C)o2)cc1` (centres undefined), the Potency is reported as “inactive”. For `O=C(O)/C=C/C(=O)Nc1ccc(SC(F)(F)C(F)(F)C(F)(F)F)cc1`, the Potency was “inactive”. In the case of `Cc1ccc2c(CC(=O)Nc3c(C(=O)c4ccc(F)cc4)oc4ccccc34)coc2c1C`, the Potency is reported as “inactive”. For `COc1ccc(CN2C(=O)Cc3c2nc(N)c2c(N)nc(N4CCCCC4)c(C#N)c32)cc1`, the Potency was “inactive”. With `C=CCSc1nnc2n(-c3ccccc3OC)c(=O)c3c4c(sc3n12)CCC4` the Potency was “inactive”. For `Cn1c(CCN2CCCCC2)nc2cc(NS(=O)(=O)c3ccc(Cl)cc3)ccc21`, the Potency was “inactive”. With `Cc1[nH][nH]c(=O)c1C(c1ccc(-c2ccccc2C(=O)O)o1)c1c(C)[nH][nH]c1=O` the Potency was “inactive”. In the case of `Nc1cccnc1Sc1cc(Cl)c(Cl)cc1Cl`, the Potency is reported as “inactive”. For `CCOC(=O)C(NC(=O)Nc1ccc(O)cc1)(c1ccccc1)C(F)(F)F` (centres undefined), the Potency was “inactive”. For `CC1(C)CC(=O)C(N=Nc2cccc(S(=O)(=O)N3CCOCC3)c2)=C(O)C1`, the Potency was “inactive”. In the case of `CC(=O)NC1N=C(C)N(c2ccccc2)C1=O` (centres undefined), the Potency is reported as “inactive”. For `C/C(=C\C(=O)c1ccccc1)Nc1ccc(O)cc1`, the Potency was “inactive”. In the case of `CCOc1cc(C(c2c(C)[nH][nH]c2=O)c2c(C)[nH][nH]c2=O)ccc1OC(=O)c1cccc([N+](=O)[O-])c1`, the Potency is reported as “inactive”. For `Cn1c(=O)[nH]c2nnc(-c3ccc(Cl)c(Cl)c3)nc2c1=O`, the Potency was “inactive”. For `CCOc1cc(C(c2c(C)[nH][nH]c2=O)c2c(C)[nH][nH]c2=O)ccc1OS(=O)(=O)c1ccc(C)cc1`, the Potency was “inactive”. For `N#Cc1c(NC(=O)c2ccccc2Cl)n(Cc2ccccc2)c2nc3ccccc3nc12`, the Potency was “inactive”. For `Oc1ccc2ccccc2c1/C=N/c1nc2c(s1)CCCC2`, the Potency was “inactive”. With `COc1cc(NC(C)CCCN)c2ncccc2c1` (centres undefined) the Potency was 22.4 µM (active). With `CN1CCc2ccc3c4c2[C@]1(C)Cc1cccc(c1-4)OCO3` the Potency was 8.91 µM (active). With `CS(=O)(=O)c1ccc(C(=O)OCC(=O)NC(=O)C2CCCCC2)cc1[N+](=O)[O-]` the Potency was “inactive”. With `CN(C)c1cc(Cl)c2nonc2c1N` the Potency was “inactive”. In the case of `COc1ccc(C(=O)Oc2ccc(C(c3c(C)[nH][nH]c3=O)c3c(C)[nH][nH]c3=O)cc2OC)cc1`, the Potency is reported as “inactive”. In the case of `CCN(C(=O)C1CCCN(c2ncnc3onc(-c4ccc(F)cc4)c23)C1)c1ccccc1` (centres undefined), the Potency is reported as “inactive”. For `Cc1nc2c3cc(F)ccc3n(Cc3ccccc3F)c2s1`, the Potency was “inactive”. In the case of `CCCCCCN=CC1=C(O)CC(C)(C)CC1=O`, the Potency is reported as “inactive”. In the case of `C=CC(=O)OCCOc1ccccc1`, the Potency is reported as “inactive”. For `COc1ccc2ccc3c(c2c1)N=CC1(O3)N(C)c2ccccc2C1(C)C` (centres undefined), the Potency was “inactive”. In the case of `CC1(C)C(N(O)C(=O)Nc2ccc(Cl)cc2)N(c2ccc(Cl)cc2)C(=O)N1CC(=O)NN` (centres undefined), the Potency is reported as “inactive”. With `CC1=NN(c2ccc(F)cc2)C(=O)C1C(c1cccc(O)c1)c1c(C)[nH]n(-c2ccc(F)cc2)c1=O` (centres undefined) the Potency was “inactive”. With `Nc1cc(N)c(OCC(F)(F)F)cc1OCC(F)(F)F` the Potency was 14.1 µM (active). In the case of `COc1ccc2c(c1)-c1nc(/N=C/c3c(O)ccc4ccccc34)sc1CC2`, the Potency is reported as “inactive”. In the case of `Oc1ccc2ccccc2c1C=NC12CN3CCN(CN(C3)C1)C2`, the Potency is reported as “inactive”. With `COn1c2c(c3c4nonc4ccc31)CCCC2` the Potency was “inactive”. In the case of `N/C(Cc1cccc2ccccc12)=N\OC(=O)c1cccs1`, the Potency is reported as “inactive”. For `Cc1cccc(S(=O)(=O)c2cn(Cc3ccccc3)c3cc(N4CCC(C)CC4)c(F)cc3c2=O)c1`, the Potency was “inactive”. With `CCOC(=O)c1cnc2nc(NCc3ccc(OC)c(OC)c3)[nH]n2c1=O` the Potency was “inactive”. In the case of `Cc1nnc(SCC(=O)Nc2ccc(N(C)C)cc2)[nH]c1=O`, the Potency is reported as “inactive”.
